This is an account of results in PubChem BioAssay AID1508621 (National Center for Advancing Translational Sciences (NCATS), 2021).

Records with an inconclusive call do not appear. Where a call stands in place of a potency, no number is given. Calls of active or inactive are those of the source. Calls follow the shape of the dose curve; as a rule, active = well fitted inhibition curve with a large enough effect; inconclusive = small, poorly fitted or top-dose-only effect; inactive = no such curve, though single readings can be large or run the other way.
Potency is read from the fitted curve at half-maximal effect.

The nature of the test: Confirmatory qHTS for Identification of Small Molecule Inhibitors of Huntingtin Promoter Activity. Also: nearly all actives have a fitted effect of over 65% in size. The note with it: HEK293 HTT promoter firefly luciferase reporter, 24 h; series mostly up to 57.5 µM. The method in brief: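 HEK293 luciferase reporter cells, 2,500/well, cultured 24 h, then exposed to compounds at up to 57.5 uM final for 24 h at 37C. Firefly luciferase luminescence read; normalized to vehicle (0%) and zero RLU (-100%).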
(In general: Quantitative high-throughput screening tests each substance at several concentrations.)
In the case of `COc1ccc(Cn2c(CO)cnc2SCc2ccc(F)cc2)cc1`, the Potency result was “inactive”.

On to `CCOC(=O)c1ccc(C#Cc2ccc3c(c2)C(C)(C)CCS3)nc1`, for which the Potency result is “inactive”.

With `CC(C)C[C@@H](C=O)NC(=O)[C@H](CC(C)C)NC(=O)[C@H](CC(C)C)NC(=O)OCc1ccccc1`, the Potency is 2130 nM (active).

Take `CO[C@H]1C=CC=C(C)C(=O)NC2=CC(=O)C(NCCN(C)C)=C(C[C@@H](C)C[C@H](OC)[C@@H](O)[C@@H](C)C=C(C)[C@@H]1OC(N)=O)C2=O`: the Potency result is “inactive”.

Regarding `COCCn1c2c([n+](Cc3cnccn3)c1C)C(=O)c1ccccc1C2=O`, the Potency is 95.3 nM (active).

Take `CN(C)C(=O)COC(=O)Cc1ccc(OC(=O)c2ccc(N=C(N)N)cc2)cc1`: the Potency entry is “inactive”.

As for `COC[C@H](NC(=O)c1cnc(C)s1)C(=O)N[C@@H](COC)C(=O)N[C@@H](Cc1ccccc1)C(=O)[C@@]1(C)CO1`, the Potency is 301 nM (active).

`Cc1cccc(C2C=C(c3ccc(F)cc3)Nc3nc4ccccc4n32)c1` (centres undefined): the Potency entry was “inactive”.

Turning to `COc1ccc(NC(=O)Cn2nc(-c3ccncc3)ccc2=O)cc1Cl`, the Potency result is “inactive”.

On to `CCOc1ccc(C(=O)NCc2ccc3c(c2)CCN3C(=O)c2ccccc2)cc1`, for which the Potency entry was “inactive”.

Consider `Cc1ccc(-n2ncc3c(N(C)Cc4ccccc4)ncnc32)cc1`, for which the Potency result was “inactive”.

As for `O=C(O)c1ccc2c(c1)N(Cc1ccc(F)cc1)C(=O)c1ccccc1S2=O` (centres undefined), the Potency result is “inactive”.

`Cc1cc(Nc2cccc(C(F)(F)F)c2)nc2ccc(NC(=O)c3cccnc3)cc12`: the Potency is 19000 nM (active).

In the case of `O=S(=O)(c1ccc(-c2csc(=Nc3ccc(OC(F)(F)Cl)cc3)n2CCCO)cc1)N1CCCC1`, the Potency was 1900 nM (active).
